The source made the active and inactive calls. Rule for the calls: active = hit-call score of the fitted dose curve at least 0.9, where 1 is the maximum; inactive = score below 0.9.
Legend:
Conditions in all cases: mRNA level, 48 h; actives raise or lower the signal
[1] = read-out: ATP-citrate lyase (ACLY), ACLY (gene 47); test: LTEA_HepaRG_ACLY: Life Technologies and Expression Analysis (LTEA) Assay for ATP-citrate lyase (ACLY) using HepaRG (AID 2283466)
How it was run: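 HepaRG, 48 h exposure, 8-pt half-log dilutions (top 100 uM), 0.5% DMSO. Readout: ACLY mRNA, TaqMan qRT-PCR, housekeeping-normalized (ACTB/GAPDH/POLR2A). Bidirectional curve fit vs DMSO.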

[2] = read-out: Peroxisomal acyl-coenzyme A oxidase 1 (ACOX1) gene, ACOX1 (gene 51); test: LTEA_HepaRG_ACOX1: Life Technologies and Expression Analysis (LTEA) Assay for Peroxisomal acyl-coenzyme A oxidase 1 (ACOX1) gene using HepaRG (AID 2283467)
How it was run: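 Measured by qRT-PCR against three housekeeping genes: ACOX1 transcript change in human HepaRG cells after 48 h dosing. Concentrations ran up to 100 uM in half-log steps. Curves were fitted bidirectionally relative to 0.5% DMSO.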

[3] = read-out: Alkaline Phosphatase, Placental (ALPP) gene, ALPP (gene 250); test: LTEA_HepaRG_ALPP: Life Technologies and Expression Analysis (LTEA) Assay for Alkaline Phosphatase, Placental (ALPP) gene using HepaRG (AID 2283468)
How it was run: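 ALPP transcript level, measured by qRT-PCR and normalized to three housekeeping genes (ACTB, GAPDH, POLR2A), after 48 h dosing of differentiated HepaRG in serum-free induction medium. Top concentration 100 uM with half-log dilutions (8 points, 0.5% DMSO, duplicates); bidirectional fitting relative to DMSO.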

[4] = read-out: Bcl-2 (BAD) gene, BAD (gene 572); test: LTEA_HepaRG_BAD: Life Technologies and Expression Analysis (LTEA) Assay for Bcl-2 (BAD) gene using HepaRG (AID 2283469)
How it was run: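 BAD transcript change, measured by qRT-PCR against three housekeeping genes and fitted in both directions relative to 0.5% DMSO, after 48 h chemical treatment of human HepaRG liver cells at concentrations up to 100 uM.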

[5] = read-out: Bcl-2 (BAX) gene, BAX (gene 581); test: LTEA_HepaRG_BAX: Life Technologies and Expression Analysis (LTEA) Assay for Bcl-2 (BAX) gene using HepaRG (AID 2283470)
How it was run: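 Concentration-response endpoint fitted in both directions relative to 0.5% DMSO vehicle. Human HepaRG cultures receive test chemicals for 48 h at up to 100 uM; BAX mRNA is quantified by qRT-PCR against housekeeping genes.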

[6] = read-out: adenosine kinase (ADK) gene, ADK (gene 132); test: LTEA_HepaRG_ADK: Life Technologies and Expression Analysis (LTEA) Assay for adenosine kinase (ADK) gene using HepaRG (AID 2283471)
How it was run: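 Read-out is ADK transcript level measured by qRT-PCR and normalised to three housekeeping genes. Cells are human HepaRG, dosed for 48 h at up to 100 uM in 0.5% DMSO. Gain or loss of signal is fitted against DMSO controls.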

[7] = read-out: Alpha-fetoprotein (AFP) gene, AFP (gene 174); test: LTEA_HepaRG_AFP: Life Technologies and Expression Analysis (LTEA) Assay for Alpha-fetoprotein (AFP) gene using HepaRG (AID 2283472)
How it was run: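 After a 48 h plating period, cells are moved to serum-free induction medium and dosed in duplicate (100 uM maximum, half-log dilutions, 0.5% DMSO) for another 48 h. Total RNA goes to TaqMan qRT-PCR; AFP signal is housekeeping-normalized.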

[8] = read-out: BCL2L11 (gene 10018); test: LTEA_HepaRG_BCL2L11: Life Technologies and Expression Analysis (LTEA) Assay for Bcl-2 (BCL2L11) gene using HepaRG (AID 2283473)
How it was run: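 BCL2L11 transcript levels are measured by Fluidigm qRT-PCR, normalized to three housekeeping genes. HepaRG cultures were plated 48 h, then treated 48 h with test chemical (top 100 uM, half-log, 0.5% DMSO vehicle); curves were fitted bidirectionally against DMSO.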

[9] = read-out: Apolipoprotein A-V (APOA5) gene, APOA5 (gene 116519); test: LTEA_HepaRG_APOA5: Life Technologies and Expression Analysis (LTEA) Assay for Apolipoprotein A-V (APOA5) gene using HepaRG (AID 2283474)
How it was run: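 APOA5 transcript levels were quantified by qRT-PCR, normalized to three housekeeping genes, after 48 h chemical treatment of HepaRG cells (8 points, 100 uM maximum, half-log steps, 0.5% DMSO). Curves fitted in both directions against vehicle.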

[10] = read-out: Apoptosis regulator Bcl-2 (Homo sapiens) (UniProt P10415); test: LTEA_HepaRG_BCL2: Life Technologies and Expression Analysis (LTEA) Assay for Bcl-2 gene using HepaRG (AID 2283475);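 note: BCL2 transcript by TaqMan qRT-PCR normalised to ACTB GAPDH and POLR2A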
How it was run: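 Expression change of BCL2 mRNA in HepaRG after 48 h dosing, quantified by TaqMan qRT-PCR against three endogenous controls. Concentration-response used eight points up to 100 uM, vehicle 0.5% DMSO.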

[11] = read-out: Bcl-2 (BID) gene, BID (gene 637); test: LTEA_HepaRG_BID: Life Technologies and Expression Analysis (LTEA) Assay for Bcl-2 (BID) gene using HepaRG (AID 2283476)
How it was run: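 Gain or loss of BID expression is fitted relative to 0.5% DMSO vehicle. Human HepaRG liver cells received a 48 h chemical exposure over an eight-point concentration range.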

[12] = read-out: Caspase-3 (Homo sapiens) (UniProt P42574); test: LTEA_HepaRG_CASP3: Life Technologies and Expression Analysis (LTEA) Assay for cysteine-aspartic acid protease (CASP3) using HepaRG (AID 2283477)
How it was run: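 Expression of CASP3 was quantified by TaqMan qRT-PCR against three housekeeping genes (ACTB, GAPDH, POLR2A), bidirectionally versus 0.5% DMSO. HepaRG cultures received compounds in duplicate, top 100 uM with half-log steps, for 48 h in serum-free induction medium.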

[13] = read-out: Cytochrome P450 (CYP24A1), CYP24A1 (gene 1591); test: LTEA_HepaRG_CYP24A1: Life Technologies and Expression Analysis (LTEA) Assay for Cytochrome P450 (CYP24A1) using HepaRG (AID 2283478)
How it was run: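 mRNA of CYP24A1 quantified by TaqMan qRT-PCR (ACTB/GAPDH/POLR2A normalization) after 48 h chemical exposure of HepaRG cells, top concentration 100 uM, half-log steps, 0.5% DMSO vehicle, duplicates. Curves fitted bidirectionally against DMSO baseline.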

[14] = read-out: Cytochrome P450 (CYP1A2), CYP1A2 (gene 1544); test: LTEA_HepaRG_CYP1A2: Life Technologies and Expression Analysis (LTEA) Assay for Cytochrome P450 (CYP1A2) using HepaRG (AID 2283479)
How it was run: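 CYP1A2 transcript measured by TaqMan qRT-PCR against three housekeeping genes after 48-hour chemical exposure of HepaRG cells. Eight-point half-log series topping at 100 uM in 0.5% DMSO, duplicates; gain or loss fitted relative to vehicle.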

[15] = read-out: cysteine-aspartic acid protease (CASP8), CASP8 (gene 841); test: LTEA_HepaRG_CASP8: Life Technologies and Expression Analysis (LTEA) Assay for cysteine-aspartic acid protease (CASP8) using HepaRG (AID 2283480)
How it was run: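 HepaRG, 48 h exposure, duplicate wells; 8 conc, half-log from 100 uM, 0.5% DMSO. Serum-free induction medium. CASP8 mRNA by TaqMan qRT-PCR, norm. ACTB/GAPDH/POLR2A; gain/loss fitted vs DMSO.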

[16] = read-out: Cytochrome P450 (CYP2B6), CYP2B6 (gene 1555); test: LTEA_HepaRG_CYP2B6: Life Technologies and Expression Analysis (LTEA) Assay for Cytochrome P450 (CYP2B6) using HepaRG (AID 2283481)
How it was run: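 CYP2B6 transcript level quantified by qRT-PCR against three housekeeping genes, fitted bidirectionally relative to DMSO. HepaRG cultures received chemicals for 48 h, 8-point half-log series from 100 uM in 0.5% DMSO, duplicate wells, serum-free induction medium.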

[17] = read-out: Cytochrome P450 2C19 (Homo sapiens) (UniProt P33261); test: LTEA_HepaRG_CYP2C19: Life Technologies and Expression Analysis (LTEA) Assay for CYP2C19 using HepaRG (AID 2283482)
How it was run: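 CYP2C19 transcript levels by qRT-PCR, normalized to three housekeeping genes, in HepaRG cells after 48 h chemical exposure. Eight-point half-log series topping at 100 uM, 0.5% DMSO vehicle. Increases and decreases both fitted against DMSO.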

[18] = read-out: CYP2C8 (gene 1558); test: LTEA_HepaRG_CYP2C8: Life Technologies and Expression Analysis (LTEA) Assay for CYP2C8 using HepaRG (AID 2283483)
How it was run: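 CYP2C8 mRNA induction or loss, by qRT-PCR normalized to ACTB/GAPDH/POLR2A, is read in HepaRG cells after 48 h treatment. Concentrations run from 100 uM down in half-log dilutions, with 0.5% DMSO as vehicle and baseline.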

[19] = read-out: CYP2C9 (gene 1559); test: LTEA_HepaRG_CYP2C9: Life Technologies and Expression Analysis (LTEA) Assay for CYP2C9 using HepaRG (AID 2283484)
How it was run: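 Cells plated 48 h, switched to serum-free induction medium, then treated in duplicate for 48 h at eight concentrations (max 100 uM, 0.5% DMSO). RNA then analysed by qRT-PCR for CYP2C9; curves fitted in both directions relative to DMSO.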

[20] = read-out: CYP2E1 (gene 1571); test: LTEA_HepaRG_CYP2E1: Life Technologies and Expression Analysis (LTEA) Assay for CYP2E1 using HepaRG (AID 2283485)
How it was run: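 Differentiated HepaRG cells were treated in duplicate for 48 h with chemicals in 0.5% DMSO, from 100 uM downward in half-log dilutions. RNA was then analysed by qRT-PCR for CYP2E1 induction or loss.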

Sequence of Caspase-3 (Homo sapiens) (P42574 whole entry, looked up): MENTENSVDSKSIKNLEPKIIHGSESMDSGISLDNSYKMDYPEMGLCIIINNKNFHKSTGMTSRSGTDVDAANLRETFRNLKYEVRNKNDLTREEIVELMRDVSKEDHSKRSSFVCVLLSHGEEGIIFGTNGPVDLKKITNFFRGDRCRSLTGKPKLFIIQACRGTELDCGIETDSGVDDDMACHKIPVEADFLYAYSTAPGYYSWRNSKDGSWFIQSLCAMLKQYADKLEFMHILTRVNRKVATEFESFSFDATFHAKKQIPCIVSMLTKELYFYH
Sequence of Cytochrome P450 2C19 (Homo sapiens) (P33261 whole entry, looked up): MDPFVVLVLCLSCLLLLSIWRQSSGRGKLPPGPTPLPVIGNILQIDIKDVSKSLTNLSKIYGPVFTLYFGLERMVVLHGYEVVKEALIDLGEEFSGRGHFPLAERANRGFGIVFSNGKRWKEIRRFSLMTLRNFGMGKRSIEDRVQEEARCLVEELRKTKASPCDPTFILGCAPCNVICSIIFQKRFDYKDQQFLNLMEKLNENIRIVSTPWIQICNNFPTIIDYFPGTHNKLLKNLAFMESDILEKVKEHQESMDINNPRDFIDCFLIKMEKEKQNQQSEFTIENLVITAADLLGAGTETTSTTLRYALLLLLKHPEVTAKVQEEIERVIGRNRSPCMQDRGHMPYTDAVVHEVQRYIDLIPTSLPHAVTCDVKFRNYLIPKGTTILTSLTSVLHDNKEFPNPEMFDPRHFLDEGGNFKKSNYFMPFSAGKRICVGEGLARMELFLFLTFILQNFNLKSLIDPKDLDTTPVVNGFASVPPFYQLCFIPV
Sequence of Apoptosis regulator Bcl-2 (Homo sapiens) (P10415 whole entry, looked up): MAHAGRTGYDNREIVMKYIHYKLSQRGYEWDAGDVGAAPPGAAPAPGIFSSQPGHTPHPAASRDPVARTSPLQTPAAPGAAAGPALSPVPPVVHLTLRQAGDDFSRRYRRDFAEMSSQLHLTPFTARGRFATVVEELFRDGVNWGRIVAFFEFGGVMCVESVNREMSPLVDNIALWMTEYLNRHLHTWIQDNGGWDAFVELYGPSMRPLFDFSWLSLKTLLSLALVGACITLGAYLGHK

With `O=[Si]=O` as the molecule, how does the outcome [1] read?
The outcome was “inactive”.

And the outcome [2]?
The outcome was “inactive”.

And the outcome [3]?
The outcome was “inactive”.

What about the outcome [4] of the same molecule?
The outcome was “inactive”.

What about the outcome [5] of the same molecule?
The outcome was “inactive”.

And the outcome [6]?
Its outcome is “inactive”.

What about the outcome [7] of the same molecule?
The outcome was “inactive”.

And the outcome [8]?
The outcome was “inactive”.

And the outcome [9]?
The outcome was “inactive”.

What about the outcome [10] of the same molecule?
Its outcome is “inactive”.

What about the outcome [11] of the same molecule?
Its outcome is “inactive”.

What about the outcome [12] of the same molecule?
The outcome was “inactive”.

What about the outcome [13] of the same molecule?
The outcome was “inactive”.

What about the AC50 [14] of the same molecule?
The AC50 was 50 µM (active).

And the outcome [15]?
Its outcome is “inactive”.

And the AC50 [16]?
The AC50 was 0.099 µM (active).

And the outcome [17]?
The outcome was “inactive”.

What about the outcome [18] of the same molecule?
The outcome was “inactive”.

And the outcome [19]?
The outcome was “inactive”.

And the outcome [20]?
The outcome was “inactive”.

Which outcome [1] does the source give for `CCCCCCC(CCCCCCCCCCC(=O)OCC(COC(C)=O)OC(C)=O)OC(C)=O` (centres undefined) here?
The outcome was “inactive”.

What about the outcome [3] of the same molecule?
Its outcome is “inactive”.

What about the outcome [4] of the same molecule?
Its outcome is “inactive”.

And the outcome [5]?
Its outcome is “inactive”.

What about the outcome [6] of the same molecule?
The outcome was “inactive”.

And the outcome [7]?
Its outcome is “inactive”.

What about the outcome [8] of the same molecule?
Its outcome is “inactive”.

And the outcome [9]?
The outcome was “inactive”.

And the outcome [10]?
Its outcome is “inactive”.

And the outcome [11]?
Its outcome is “inactive”.

And the outcome [12]?
The outcome was “inactive”.

What about the outcome [13] of the same molecule?
Its outcome is “inactive”.

What about the outcome [14] of the same molecule?
The outcome was “inactive”.

What about the outcome [15] of the same molecule?
Its outcome is “inactive”.

What about the outcome [16] of the same molecule?
The outcome was “inactive”.

And the outcome [17]?
The outcome was “inactive”.

And the outcome [18]?
The outcome was “inactive”.

And the outcome [19]?
Its outcome is “inactive”.

And the outcome [20]?
The outcome was “inactive”.

Which outcome [1] does the source give for `CC(C)(C)c1ccccc1` here?
The outcome was “inactive”.

What about the outcome [2] of the same molecule?
The outcome was “inactive”.

And the outcome [3]?
The outcome was “inactive”.

And the outcome [4]?
The outcome was “inactive”.

What about the outcome [5] of the same molecule?
The outcome was “inactive”.

And the outcome [6]?
The outcome was “inactive”.

And the outcome [7]?
Its outcome is “inactive”.

What about the outcome [8] of the same molecule?
Its outcome is “inactive”.

What about the outcome [9] of the same molecule?
Its outcome is “inactive”.

What about the outcome [10] of the same molecule?
Its outcome is “inactive”.

And the outcome [11]?
The outcome was “inactive”.

What about the outcome [12] of the same molecule?
Its outcome is “inactive”.

What about the outcome [13] of the same molecule?
Its outcome is “inactive”.

And the outcome [14]?
The outcome was “inactive”.

What about the outcome [15] of the same molecule?
The outcome was “inactive”.

And the outcome [16]?
The outcome was “inactive”.

And the outcome [17]?
Its outcome is “inactive”.

What about the outcome [18] of the same molecule?
Its outcome is “inactive”.

What about the outcome [19] of the same molecule?
The outcome was “inactive”.

What about the outcome [20] of the same molecule?
Its outcome is “inactive”.
